The text below walks through data of PubChem BioAssay AID1722 (National Center for Advancing Translational Sciences (NCATS), 2009).

The whole screen tested about 290,000 compounds, of which fewer than 10 were called active. Only a sample is shown. Unmarked numbers belong to inactive results. Calls come from the whole dose curve.

Pyruvate kinase (Leishmania mexicana), sequence (Q27686 whole entry, looked up): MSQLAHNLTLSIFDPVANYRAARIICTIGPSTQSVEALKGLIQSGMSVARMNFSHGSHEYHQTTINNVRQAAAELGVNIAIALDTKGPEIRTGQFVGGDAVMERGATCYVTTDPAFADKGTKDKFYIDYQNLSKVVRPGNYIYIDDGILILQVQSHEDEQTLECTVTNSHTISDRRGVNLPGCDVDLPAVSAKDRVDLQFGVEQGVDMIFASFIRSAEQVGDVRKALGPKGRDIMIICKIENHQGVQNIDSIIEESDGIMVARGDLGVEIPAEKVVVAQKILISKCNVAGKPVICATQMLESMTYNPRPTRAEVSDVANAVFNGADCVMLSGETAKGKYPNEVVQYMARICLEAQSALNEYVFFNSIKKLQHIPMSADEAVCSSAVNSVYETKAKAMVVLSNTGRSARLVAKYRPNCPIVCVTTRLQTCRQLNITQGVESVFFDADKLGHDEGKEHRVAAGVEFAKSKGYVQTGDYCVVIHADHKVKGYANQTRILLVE

The assay concerns the target Pyruvate kinase (Leishmania mexicana) (UniProt Q27686). Briefly: qHTS Assay for Activators of Leishmania Mexicana Pyruvate Kinase (LmPK). To be noted: purified LmPK, Kinase-Glo ATP luminescence, 1 h; series mostly up to 57.5 µM; activity change, negative = inhibition: at the top concentration. From the text:
NIH Chemical Genomics Center [NCGC] Malcolm Walkinshaw, Hugh Morgan, Linda Gilmore University of Edinburgh, UK MLPCN Grant: 1 R03 MH085697-01 NCGC Assay Overview: Pyruvate kinase (L. Mexicana) (LmPK) enzyme was supplied as a highly purified (>95% pure) sulphate-free preparation from University of Edinburgh, UK and assayed for its ability to generate ATP from ADP using phosphoenolpyruvate (PEP) as a substrate. ATP generation was detected in a coupled reaction by luciferase-mediated luminescence, an ATP-dependent process. Pyruvate kinase substrates, PEP and ADP, were present in the assay at Km and approximately 10-fold below Km respectively. The enzyme was assayed at an intermediate level of activity to screen for both inhibitors and activators.
NCGC Assay Protocol Summary: Three uL of enzyme mix (kept on ice) in assay buffer (50 mM Imidazole pH7.2, 50 mM KCl, 7 mM MgCl2, 0.01% Tween 20, 0.05% BSA) containing PEP (0.5 mM final concentration) and LmPK (0.1 nM final concentration) was dispensed into white solid bottom 1,536 well microtiter plates. 23 nL of compound were delivered by a pin tool and 1 uL of ADP mix in assay buffer (r.t; 0.1 mM final ADP concentration) was added. Plates were incubated at room temperature for 1 hour. Two uL of detection mix (Kinase-Glo, Promega; at 4 degree Celsius protected from light) was added and luminescence read by a ViewLux (Perkin Elmer) at 1 second exposure/plate. Data were normalized to the uninhibited and AC100 inhibition (no enzyme). To monitor activation, the first column contained a five-fold concentration of LmPK (0.5 nM).
A general note: qHTS replaces the single test concentration by a dilution series.
Take `COc1ccc(C(=O)NC(=S)N2CCCCC2c2cccnc2)cc1OC` (stereo not given): the “activity change, negative = inhibition” value is -68.1%.

For the compound `CN(C)N=Nc1ccc2nc[nH]c2c1`, the “activity change, negative = inhibition” value is -49.1%.

For the compound `CC(=O)Nc1ccc(/C=C/C(=O)c2ccccc2)cc1`, the “activity change, negative = inhibition” value was -55.2%.

As for `COc1ccccc1OCc1nc2ccccc2s1`, the “activity change, negative = inhibition” value is -84.8%.

`Oc1ccccc1/C=N/n1c(-c2cccs2)n[nH]c1=S`: the “activity change, negative = inhibition” value was -30.4%.

In the case of `O=C(Oc1ccc(-c2nc(-c3ccccn3)no2)cc1)c1ccccc1`, the “activity change, negative = inhibition” value was -37.7%.

In the case of `O=c1[nH]c2ccccc2n2c(-c3ccccc3)nnc12`, the “activity change, negative = inhibition” value is -74.5%.

With `O=[N+]([O-])c1ccc2oc(-c3cccc(O)c3)nc2c1`, the “activity change, negative = inhibition” value is -33.8%.

As to `S=c1[nH]nc2c3c4c(sc3ncn12)CCCC4`, the “activity change, negative = inhibition” value was -57.3%.

Take `CCOC(=O)c1sc(NC(=O)c2ccncc2)nc1C`: the “activity change, negative = inhibition” value is -37.2%.

For `Cn1c(-c2ccco2)nc2cc3ccccc3cc21`, the “activity change, negative = inhibition” value is -80.5%.

Take `O=c1[nH]c(CCl)nc2cc(-c3ccc(Cl)cc3)sc12`: the “activity change, negative = inhibition” value was -30.2%.

As to `O=C(Nc1ccc(C(=O)O)c(O)c1)c1ccccc1`, the “activity change, negative = inhibition” value was -55.6%.

Regarding `CC(=O)N(C1=C(Cl)C(=O)c2ccccc2C1=O)c1ccc(C(=O)O)cc1`, the “activity change, negative = inhibition” value was -97.8%.

On to `O=c1c2c(nc3n1CCCCC3)sc1c(O)cccc12`, for which the “activity change, negative = inhibition” value is -38.8%.

In the case of `Cc1cc(NC(=O)Nc2ccccc2[N+](=O)[O-])no1`, the “activity change, negative = inhibition” value is -30.1%.

As for `COc1ccc(-c2cn3ccsc3n2)cc1`, the “activity change, negative = inhibition” value is -44.3%.

Regarding `CCC(=O)Nc1ccc(C(=O)Nc2cccc(OC)c2)cc1`, the “activity change, negative = inhibition” value is -41%.

As for `O=c1oc2ccccc2cc1-c1cn(-c2ccccc2)c(=S)[nH]1`, the “activity change, negative = inhibition” value was -52.2%.

`S=c1[nH]cc(-c2ccc(Cl)cc2)n1-c1ccccc1`: the “activity change, negative = inhibition” value was -27%.

As for `Cc1ccnc(NC(=O)c2ccoc2C)c1`, the “activity change, negative = inhibition” value was -80.2%.

In the case of `CCCCSc1nnc2c(n1)OC=Nc1ccccc1-2`, the “activity change, negative = inhibition” value was -36.3%.

Regarding `O=C(Nc1nnc(C2CC2)s1)c1ccccn1`, the “activity change, negative = inhibition” value is -63.9%.

For the compound `COc1ccccc1N=Cc1c(O)c2ccccc2oc1=O`, the “activity change, negative = inhibition” value is -40.9%.

For the compound `Cc1nonc1C(=O)N/N=C/c1ccc(O)cc1`, the “activity change, negative = inhibition” value was -87.7%.

Regarding `CC(C)Oc1ccc(CCc2n[nH]c(=S)n2Cc2ccccc2)cc1`, the “activity change, negative = inhibition” value is -41.2%.

Regarding `CCc1n[nH]c(=S)n1/N=C/c1c[nH]c2ccc(Br)cc12`, the “activity change, negative = inhibition” value was -58.2%.

As to `COc1cc(OC)c(C(=O)Nc2ccc(N(C)C)cc2)cc1OC`, the “activity change, negative = inhibition” value was -38.5%.

Take `CC(C)c1ccc(Nc2ncccc2C#N)cc1`: the “activity change, negative = inhibition” value was -45.8%.

On to `O=C(Nc1cccc2ccccc12)c1onc2c1CCCC2`, for which the “activity change, negative = inhibition” value was -58.3%.

As for `CN(C)c1nc(=Nc2cccc(Cl)c2)ss1`, the “activity change, negative = inhibition” value was -52.9%.

`Oc1ccc(N=Nc2nccs2)c(O)c1`: the “activity change, negative = inhibition” value was -62.3%.

Take `CCc1nnc(NS(=O)(=O)c2ccc(N=Cc3c(C)[nH]n(-c4ccc(C)cc4)c3=O)cc2)s1`: the “activity change, negative = inhibition” value was -44.9%.

Regarding `Cc1ccc(NC(=O)c2sccc2C)cc1[N+](=O)[O-]`, the “activity change, negative = inhibition” value is -43.8%.

Turning to `Cc1cc(C(=O)COC(=O)C2CC2)c(C)n1-c1ccc(F)cc1`, the “activity change, negative = inhibition” value is -45.2%.

Turning to `CCCCCC(=O)NC(=S)NNC(=O)c1ccc([N+](=O)[O-])cc1`, the “activity change, negative = inhibition” value was -63.3%.

With `COC(=O)c1ccc(NCC(=O)c2ccccc2)cc1`, the “activity change, negative = inhibition” value was -53.5%.

With `N/C(=N\OC(=O)c1ccc([N+](=O)[O-])cc1)c1ccccn1`, the “activity change, negative = inhibition” value was -64.5%.

Consider `CCOc1ccc(NC(=O)Nc2cc(C)ccc2OC)cc1`, for which the “activity change, negative = inhibition” value is -31.1%.

Turning to `COc1ccccc1C(=O)Nc1ccc(NC(=O)c2ccco2)c(C)c1`, the “activity change, negative = inhibition” value is -73.8%.

In the case of `O=c1oc2cc(O)ccc2cc1-c1ccc(F)cc1`, the “activity change, negative = inhibition” value is -57%.

Consider `CC(OC(=O)c1ccc2ccccc2n1)C(=O)c1ccccc1` (stereo not given), for which the “activity change, negative = inhibition” value was -32.6%.

As for `Nc1[nH][nH]c(=O)c1N=Nc1ccc2c(c1)OCO2`, the “activity change, negative = inhibition” value is -30.8%.

On to `Cc1ccc(OCc2n[nH]c(=S)n2-c2ccccc2)cc1`, for which the “activity change, negative = inhibition” value was -49.9%.

With `O=C(/C=C/c1ccc(N2CCOCC2)cc1)c1ccccc1`, the “activity change, negative = inhibition” value was -38.4%.

On to `O=C1Nc2ccc(Br)cc2/C1=N/N=C/C1=C(N2CCOCC2)C(=C\c2ccccc2)/CC1`, for which the “activity change, negative = inhibition” value was -66.7%.

`COc1ccc(C(=O)C[n+]2ccc(N)c(C)c2C)cc1`: the “activity change, negative = inhibition” value was -74.2%.

Consider `S=c1[nH]nc(COc2ccccc2)n1-c1ccccc1`, for which the “activity change, negative = inhibition” value was -45.1%.

In the case of `COc1ccc(C(CC(=O)c2ccccc2)S(=O)(=O)c2ccccc2)cc1` (stereo not given), the “activity change, negative = inhibition” value is -33.8%.

`S=c1[nH]nc(CSCc2ccc(Cl)cc2Cl)n1-c1ccccc1`: the “activity change, negative = inhibition” value was -42.5%.

For the compound `C(=N\Nc1ccc2ccccc2n1)/c1ccc2c(c1)OCO2`, the “activity change, negative = inhibition” value is -46.9%.

Turning to `Cc1ccc(-n2c(-c3ccc(Cl)cc3)n[nH]c2=S)cc1`, the “activity change, negative = inhibition” value was -95.3%.

`O=c1c(-c2ccccc2)coc2cc(O)ccc12`: the “activity change, negative = inhibition” value is -57.5%.

On to `CN(C)c1ccc(Nc2c3c4c(cccc4n(C)c2=O)C(=O)c2ccccc2-3)cc1`, for which the “activity change, negative = inhibition” value is -37.4%.

Consider `COc1ccc(-c2cn(-c3ccc(OC)cc3)c(=S)[nH]2)cc1`, for which the “activity change, negative = inhibition” value was -19.8%.

For the compound `O=C(CSC(=S)N1CCOCC1)c1ccccc1`, the “activity change, negative = inhibition” value is -54.1%.

Regarding `CSc1ccc(/C=N/NC(=O)c2cccc(Cl)c2)cc1`, the “activity change, negative = inhibition” value is -33.4%.

Consider `COc1ccc(-c2nc(-c3ccccc3)no2)c(OC)c1`, for which the “activity change, negative = inhibition” value is -71.5%.

Consider `Cc1cccc(NC(=O)/C=C/c2ccc3c(c2)OCO3)n1`, for which the “activity change, negative = inhibition” value is -36.4%.

Turning to `O=C(Nc1ccc(Cl)cn1)c1ccc2c(c1)OCCO2`, the “activity change, negative = inhibition” value was -65.4%.

Turning to `Cc1c(Cl)cccc1NC(=O)Nc1ccc(C(=O)N2CCCC2)cc1`, the “activity change, negative = inhibition” value is -31.5%.

For `Cc1cccc(/C(N)=N/OC(=O)c2ccccc2Cl)c1`, the “activity change, negative = inhibition” value was -95.3%.

For the compound `CN=C1C=C/C(=N/N=c2\ccn(O)cc2C)C=C1C`, the “activity change, negative = inhibition” value was -51.9%.

With `COc1cccc(/C=C/c2ccc3ccccc3n2)c1OC(C)=O`, the “activity change, negative = inhibition” value is -74%.

Turning to `Cc1n[nH]c(=O)nc1N/N=C/c1cccs1`, the “activity change, negative = inhibition” value is -58.4%.

In the case of `COc1ccc(-n2c(-c3ccc(OC)c(OC)c3)n[nH]c2=S)cc1`, the “activity change, negative = inhibition” value is -68.7%.

Turning to `c1csc(-c2nc(-c3ccncc3)no2)c1`, the “activity change, negative = inhibition” value is -41.6%.

`Cc1ccn2cc(-c3nonc3C)cc2c1`: the “activity change, negative = inhibition” value is -33.1%.

Regarding `COc1cc(SC)ccc1C(=O)Nc1nc(C)cs1`, the “activity change, negative = inhibition” value was -60.5%.

Take `O=c1c2ccccc2cnn1Cc1n[nH]c(=S)n1-c1ccccc1F`: the “activity change, negative = inhibition” value is -48.1%.
